Hits are enriched below; roughly 13% of the tested compounds scored in any of these assays.
USP10 inh: human USP10 deubiquitinase inhibition; inhibition, % at 20 µM; Q14694; 1.1% of 47,000 active; AID 1645856; purified USP10, Ub-rhodamine fluorescence, 60 min
USP28 block: blocks human USP28 ubiquitin-rhodamine cleavage; Q96RU2; purified USP28, Ub-rhodamine cleavage fluorescence, 30 min; inhibition, % at 25 µM; 3% of 47,000 active
USP8 inh: inhibitors of human USP8 deubiquitinase; inhibition, % at 20 µM; 4.2% of 47,000 active; purified USP8, Ub-rhodamine cleavage fluorescence, 30 min; AID 1645853; P40818
USP30 block: blocks human USP30 ubiquitin-rhodamine cleavage; AID 1645860; 5.3% of 47,000 active; purified USP30, Ub-rhodamine cleavage fluorescence; inhibition, % at 25 µM
USP17 inh: inhibitors of human USP17 deubiquitinase. A8MUK1. purified USP17, Ub-rhodamine cleavage fluorescence, 3 h. inhibition, % at 50 µM. 6.5% of 47,000 active. AID 1645855
Target sequence (A8MUK1 whole entry, looked up): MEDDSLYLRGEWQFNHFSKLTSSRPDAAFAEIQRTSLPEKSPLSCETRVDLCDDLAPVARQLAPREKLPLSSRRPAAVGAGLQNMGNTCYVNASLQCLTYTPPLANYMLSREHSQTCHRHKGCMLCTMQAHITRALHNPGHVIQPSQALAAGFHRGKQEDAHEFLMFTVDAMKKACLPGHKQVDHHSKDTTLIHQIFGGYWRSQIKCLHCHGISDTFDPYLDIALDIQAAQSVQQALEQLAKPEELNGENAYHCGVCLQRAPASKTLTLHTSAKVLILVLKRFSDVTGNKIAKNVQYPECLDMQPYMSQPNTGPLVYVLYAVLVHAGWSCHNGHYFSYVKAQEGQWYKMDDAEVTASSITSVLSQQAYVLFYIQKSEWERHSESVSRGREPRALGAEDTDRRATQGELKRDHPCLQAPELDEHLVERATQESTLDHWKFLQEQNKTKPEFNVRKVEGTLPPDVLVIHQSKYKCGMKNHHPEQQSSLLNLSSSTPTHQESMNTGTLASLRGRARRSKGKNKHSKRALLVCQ
Numbers without * were called inactive; i = inactive; / = no result shown. No stated cut-off is given here; in the data, active means inhibition above about 30%; inactive means the rest.

SMILES	USP10 inh	USP28 block	USP8 inh	USP30 block	USP17 inh
Cc1ccc(-c2nc(NC(=O)c3c(F)cccc3F)sc2C)cc1Cl	3	9	24	23	37*
COc1ccc(CNC(=O)CCn2c(=O)c3sccc3n(Cc3ccccc3C#N)c2=O)cc1	2	16	11	56*	55*
COc1ccc2c(c1)CCc1c-2n[nH]c1C(=O)NCCN1CCOCC1	0	5	1	3	10
COc1ccccc1C(=O)N1CCC(Cc2nc(-c3cnccn3)no2)CC1	0	-2	6	9	0
COc1ccccc1NC(=O)c1ccc(S(=O)(=O)N(C)Cc2ccccc2)cc1	7	24	17	34*	18
Cc1cccc(NC(=O)Cc2nnc(-c3ccc4ncccc4c3)o2)c1	-6	-7	-278	-28	-5
CCOc1ccc2[nH]c(=O)c(-c3nc4cc(C)ccn4c3NC(C)(C)C)cc2c1	-5	-143	-51	-103	-11
Cc1cc(NC(=O)Cn2c(C)cc(-c3nnc(C4CC4)o3)c2C)ccc1F	-2	30	0	44*	35*
CCC(=O)N1c2ccccc2NC2=C(C(=O)CC(c3ccc(N(CC)CC)cc3)C2)C1c1ccco1 (stereo unspecified)	-3	-7	-20	-96	19
Cc1ccc(Cn2cc(C(=O)Nc3ccccc3C(N)=O)ccc2=O)cc1	22	17	54*	24	29
CCC(=O)Nc1nc(-c2ccc(C)cc2)ns1	0	6	3	-80	46*
O=C(Nc1ccccc1C(F)(F)F)C1CN(C(=O)c2ccc3c(c2)OCO3)C1	3	11	-4	12	7
CC(C)c1nc2sc3c(SCC(=O)N(c4ccccc4)c4ccccc4)ncnc3c2c2c1COC(C)(C)C2	-2	7	0	32*	14
C/C1=C\CCC(C)C(O)CC(O)C(C)C(O)CCC(C)C(O)CC2(O)OC(CC(OC(=O)CC(=O)O)CC(O)CC(O)CC(O)C(C)C(O)/C=C/C(C)C(C(C)CCCCCCCCN=C(N)N)OC1=O)CC(O)C2O (stereo unspecified)	-9	51*	-19	-42	2
C[C@@H](C(=O)Nc1ccc2c(c1)OCO2)n1c(=O)[nH]c2ccccc2c1=O	9	6	85*	19	2
O=C(NCC1CCN(CCc2ccccc2)C1)Nc1ccccc1 (stereo unspecified)	-2	-4	3	-9	-8
CCCCc1cc(=O)oc2c(C)c(OS(=O)(=O)c3ccccc3)ccc12	6	1	10	10	1
COc1ccc(CNC(=O)Cn2c(=O)c3c(ncn3C3CCCC3)n(Cc3ccccc3)c2=O)cc1	-7	4	28	-5	43*
CCCC(O)CCCCCCCc1cc(O)cc(O)c1C(=O)OC(CCC)CCCCCCCc1cc(O)cc(O)c1 (stereo unspecified)	76*	26	15	20	91*
CSc1ccc(CNCc2c(C(=O)O)n(Cc3ccccc3)c3cc(C)ccc23)cc1	20	44*	24	58*	24
CCS(=O)(=O)N1Cc2ccccc2CC1C(=O)NCc1ccc2c(c1)OCO2 (stereo unspecified)	8	7	39*	-40	26
CC(NC(=O)c1ccccn1)c1nc2ccccc2[nH]1 (stereo unspecified)	3	0	1	22	3
COc1ccc(NC(=O)c2ccc(-c3ccccc3F)o2)cc1	5	22	10	-4	5
COc1ccc(CCN(C)Cc2c([C@@H]3CCCO3)[nH]c3ncccc23)cc1OC	-2	7	16	-6	7
COc1ccc(S(=O)(=O)N2CCCC(c3nn(C)c4nccnc34)C2)cc1 (stereo unspecified)	0	-4	-18	5	-13
SMILES	USP10 inh	USP28 block	USP8 inh	USP30 block	USP17 inh
CN1C(=O)OC[C@@H]2CCN(C(=O)Nc3ccc(Cl)cc3)C[C@H]21	0	-1	10	5	0
CCc1cccc(NC(=O)CSC2=NS(=O)(=O)c3ccccc3N2CC)c1	3	16	-25	24	-3
CSc1ccc(CCNC(=O)C2CCN(c3nc4ccccc4[nH]3)CC2)cc1	2	18	-28	-2	-7
COc1ccc(CCNC(=O)Cn2c(=O)n(CCCC(=O)NC3CCCC3)c(=O)c3cc(Cl)ccc32)cc1OC	-1	5	-13	37*	18
O=C(NC1CCCc2ccccc21)c1cc(=O)[nH]c2ccccc12 (stereo unspecified)	4	-4	0	-44	41*
COc1ccccc1CNC(=O)c1cnc(Nc2ccccc2OC)c2ccccc12	-3	-9	7	-12	-4
C/C=C(\Cl)C1=CC(=O)[C@]23C[C@H]2C(C)(C)O[C@]3(O)C1=O	-8	-75	-335	i	-62
COc1ccc(OC)c(Nc2nc(-c3ccc(Cl)cc3)c(C)s2)c1	8	11	42*	10	5
Cn1c(NCc2ccc3c(c2)OCO3)nc(=O)n(-c2ccccc2)c1=O	-1	12	18	16	9
COc1ccc(C(=O)Nc2cc(-c3ccccn3)no2)c(C)c1	0	8	1	0	18
CCc1nc2c(C#N)c(-c3ccc(Cl)cc3)ccn2n1	24	41*	36*	83*	66*
Cn1ccnc1C(=O)N1CCC[C@@]2(C[C@@H](Oc3ccc(F)c(Cl)c3)CO2)C1	-1	-10	-3	-9	-6
Cc1ccccc1OCCSc1nc2ccccc2n1CC(=O)NC1CC1	8	7	25	50*	31*
CCS(=O)(=O)N1C[C@H]2C[C@H](C(=O)NCc3ccccc3)[C@@H](C1)O2	1	-1	-19	-1	-11
CCOc1ccc2[nH]c(=O)c(-c3nc4ccc(C)cn4c3NCc3ccccc3)cc2c1	31*	32*	14	26	49*
CCc1ccc(NC(=O)Cn2c(=O)n(-c3ccc(CC(=O)NCc4ccco4)cc3)c(=O)c3ccccc32)cc1	21	0	29	-22	47*
O=C(COc1ccc(F)cc1Cl)N1CCSc2ccccc21	2	17	1	10	-1
COc1ccc(-c2cc(C(=O)N3CCCC3c3cc(C)no3)no2)cc1OC (stereo unspecified)	-1	-9	1	0	26
O=C(NC1CCCc2ccccc21)c1cc(Cl)ccn1 (stereo unspecified)	-8	7	21	-14	/
COCCCn1c(C(=O)Nc2ccccc2)cc2c(=O)n3cccc(C)c3nc21	-9	-18	-11	-24	-6
Cc1cccc2nc(CSc3nc4ccc([N+](=O)[O-])cc4[nH]3)cn12	61*	3	62*	8	0
COc1ccc(-c2cc(NC=O)c3ncc(-c4cnn(C)c4)n3c2)cn1	-8	-227	-212	i	-180

Screens as filed in PubChem BioAssay.
